Assay results reported in PubChem BioAssay (EPA / NIEHS).
Records with an inconclusive call do not appear. The source made the active and inactive calls. How the source made its calls: active means hit-call score of the fitted dose curve at least 0.9, where 1 is the maximum; inconclusive means response in the unintended direction; inactive means score below 0.9.

How the values were obtained:
[1] = molecular target: rat Opioid Receptor, Non-selective Binding, Oprm1 (gene 25601) (UniProt P33535); experiment: NVS_GPCR_rOpiate_NonSelective: NovaScreen (NVS) G Protein-Coupled Receptor Assay for rat Opioid Receptor, Non-selective Binding (AID 2283318)
Method in brief: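 Filter-based radioligand displacement using rat forebrain membrane preparations, measured 1.5 h post-dosing. Single-concentration duplicate screen at 25 uM, follow-up in concentration series; activity taken as signal loss relative to DMSO.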

[2] = molecular target: rat Glutamate, AMPA Site (AMPA), Gria1 (gene 50592) (UniProt P19490); experiment: NVS_LGIC_rAMPA: NovaScreen (NVS) Ligand-Gated Ion Channel Assay for rat Glutamate, AMPA Site (AMPA) (AID 2283324)
Method in brief: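 Screening at 25 uM in duplicate preceded concentration series reaching 50 uM for qualifying compounds. Radioligand displacement on rat forebrain membranes, 1 h, filter-based scintillation readout; reduced binding relative to DMSO.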

[3] = system: NCBI gene 24521; experiment: NVS_IC_rKATPCh: NovaScreen (NVS) Ion Channel Assay for rat Potassium Channel, ATP-Sensitive (KATPCh) (AID 2283319)
Method in brief: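 Primary duplicate screen at 25 uM, then singleton concentration series to 50 uM maximum, in a rat cortex membrane radioligand displacement assay. Binding measured by filtration and scintillation 2 h post-dose; DMSO baseline.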

[4] = molecular target: Adra2b (gene 24174) (UniProt P19328); experiment: NVS_GPCR_rmAdra2B: NovaScreen (NVS) G Protein-Coupled Receptor Assay for hybird cells Adrenergic, Alpha 2B Receptor (Adra2B) (AID 2283306)
Method in brief: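 Compounds screened first at 25 uM in duplicate, with actives followed up in concentration-response; specific radioligand displacement from hybrid neuroglioma/blastoma cell membrane preparations measured by filter scintillation counting after 1 h, normalized to DMSO.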

[5] = molecular target: rat Opioid Receptor, Non-selective Sodium (Na+) Binding, Oprm1 (gene 25601) (UniProt P33535); experiment: NVS_GPCR_rOpiate_NonSelectiveNa: NovaScreen (NVS) G Protein-Coupled Receptor Assay for rat Opioid Receptor, Non-selective Sodium (Na+) Binding (AID 2283311)
Method in brief: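 Filtration radioligand binding on rat forebrain membrane preparations, read 1.5 h after dosing. Single-concentration 25 µM primary screen in duplicate, followed by singleton concentration series to 50 µM max for actives; DMSO baseline.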

[6] = molecular target: Sodium channel protein type 1 subunit alpha (Rattus norvegicus) (UniProt P04774); experiment: NVS_IC_rNaCh_site2: NovaScreen (NVS) Ion Channel Assay for rat Sodium Channel, Site 2 (NaCh) (AID 2283322);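 further: hit means loss of radioligand binding signal relative to DMSO so AC50 marks displacement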
Method in brief: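 Initial duplicate single-point testing at 25 uM, followed by concentration-response runs for actives. Binding of radioligand to rat forebrain membranes quantified after 1 h via filter-based radiodetection.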

[7] = molecular target: Metabotropic glutamate receptor 1 (Rattus norvegicus) (UniProt P23385); experiment: NVS_GPCR_rmMGluR1: NovaScreen (NVS) G Protein-Coupled Receptor Assay for rat Glutamate Metabotropic Receptor 1 (MGluR1) (AID 2283305)
Method in brief: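 Binding to native receptor from rat cerebellum extract, measured as displacement of a radioligand (scintillation counting, filter separation) after 1 hour. Compounds tested at 25 uM in duplicate, then titrated to a 50 uM maximum.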

[8] = molecular target: rat Somatostatin Receptor (SST), Sstr1 (gene 25033) (UniProt P28646); experiment: NVS_GPCR_rSST: NovaScreen (NVS) G Protein-Coupled Receptor Assay for rat Somatostatin Receptor (SST) (AID 2283314)
Method in brief: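 Single-concentration duplicate screen (25 uM), then concentration-response up to 50 uM for chemicals passing a threshold such as 30% inhibition. Membranes came from rat forebrain. Binding was measured 1 h post-dose by filter radiodetection and scintillation, relative to DMSO.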

[9] = NVS_IC_rCaDHPRCh_L: NovaScreen (NVS) Ion Channel Assay for rat Calcium Channel, Type L, Dihydropyridine Site (CaDHPRCh_L) (AID 2283320)
Method in brief: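 Rat cortex membrane preparation; dihydropyridine-site radioligand displacement read 1 h post-dose by filtration and scintillation. Primary single-point screen 25 uM in duplicate, then concentration series to 50 uM maximum; DMSO as negative control.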

[10] = molecular target: rat Neurokinin-3 Receptor (NK3), Tacr3 (gene 24808) (UniProt P16177); experiment: NVS_GPCR_rNK3: NovaScreen (NVS) G Protein-Coupled Receptor Assay for rat Neurokinin-3 Receptor (NK3) (AID 2283310)
Method in brief: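 Filter-based radioligand displacement on rat cortex membrane preparations, read by scintillation 2 h post-dose. Chemicals first tested in duplicate at 25 uM; actives followed up in concentration series with a 50 uM maximum.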

[11] = molecular target: rat Gamma-Aminobutyric Acid Type B Receptor (GABBR), Gabbr1 (gene 81657) (UniProt Q9Z0U4); experiment: NVS_GPCR_rGABBR: NovaScreen (NVS) G Protein-Coupled Receptor Assay for rat Gamma-Aminobutyric Acid Type B Receptor (GABBR) (AID 2283301)
Method in brief: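 Rat cortical membrane preparation, competitive radioligand binding for 1 h with filtration and scintillation readout. Actives from duplicate single-point 25 uM screening proceeded to concentration series with 50 uM top concentration.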

[12] = molecular target: rat Neurokinin-1 Receptor (NK1), Tacr1 (gene 24807) (UniProt P14600); experiment: NVS_GPCR_rNK1: NovaScreen (NVS) G Protein-Coupled Receptor Assay for rat Neurokinin-1 Receptor (NK1) (AID 2283309)
Method in brief: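 Competitive radioligand binding to NK1 in rat submaxillary membranes, 1 h incubation, filtration and scintillation read-out. Compounds first screened at 25 uM in duplicate, then concentration-response for actives; signal loss relative to DMSO.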

[13] = molecular target: rat Vasopressin 1 Receptor (V1), Avpr1a (gene 25107) (UniProt P30560); experiment: NVS_GPCR_rV1: NovaScreen (NVS) G Protein-Coupled Receptor Assay for rat Vasopressin 1 Receptor (V1) (AID 2283316)
Method in brief: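 Concentration-response up to 50 uM for chemicals passing a threshold such as 30% inhibition in an initial duplicate 25 uM screen. Displacement of radioligand from rat liver membranes measured after 1.5 h by filtration and scintillation.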

[14] = molecular target: rat Gamma-Aminobutyric Acid Type A Receptor, Non-Selective (GABAR-NonSelective), Gabra1 (gene 29705) (UniProt P62813); experiment: NVS_LGIC_rGABAR_NonSelective: NovaScreen (NVS) Ligand-Gated Ion Channel Assay for rat Gamma-Aminobutyric Acid Type A Receptor, Non-Selective (GABAR-NonSelective) (AID 2283326)
Method in brief: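 Compounds were first screened in duplicate at 25 uM, with actives run as singleton concentration series (max 50 uM). Binding of a radioligand to rat whole-brain GABA-A preparation was measured by filtration and scintillation counting after 1 h, DMSO baseline.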

[15] = molecular target: rat Neonicotinoid receptor (NNR), Chrna7 (gene 25302) (UniProt Q05941); experiment: NVS_LGIC_rNNR_BungSens: NovaScreen (NVS) Ligand-Gated Ion Channel Assay for rat Neonicotinoid receptor (NNR) (AID 2283315)
Method in brief: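 Rat cortical membrane preparation incubated 2.5 h with tritiated or iodinated radioligand and test chemical. Bound radioactivity was filtered and counted by scintillation, and displacement was analysed against DMSO.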

Sequence of Adra2b (gene 24174) (P19328 whole entry, looked up): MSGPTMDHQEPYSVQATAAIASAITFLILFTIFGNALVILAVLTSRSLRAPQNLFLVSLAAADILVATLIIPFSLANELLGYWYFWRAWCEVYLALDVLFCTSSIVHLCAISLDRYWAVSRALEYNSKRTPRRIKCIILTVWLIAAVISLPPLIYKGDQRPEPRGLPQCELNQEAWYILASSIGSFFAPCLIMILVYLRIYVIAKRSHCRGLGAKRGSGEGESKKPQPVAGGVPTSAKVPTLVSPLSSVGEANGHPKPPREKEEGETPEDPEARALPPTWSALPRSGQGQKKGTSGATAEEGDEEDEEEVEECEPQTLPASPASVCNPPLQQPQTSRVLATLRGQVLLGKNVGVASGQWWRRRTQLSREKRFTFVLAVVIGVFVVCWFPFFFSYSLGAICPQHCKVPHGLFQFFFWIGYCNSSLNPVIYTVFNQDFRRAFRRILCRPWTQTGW
Sequence of rat Opioid Receptor, Non-selective Sodium (Na+) Binding, Oprm1 (gene 25601) (P33535 whole entry, looked up): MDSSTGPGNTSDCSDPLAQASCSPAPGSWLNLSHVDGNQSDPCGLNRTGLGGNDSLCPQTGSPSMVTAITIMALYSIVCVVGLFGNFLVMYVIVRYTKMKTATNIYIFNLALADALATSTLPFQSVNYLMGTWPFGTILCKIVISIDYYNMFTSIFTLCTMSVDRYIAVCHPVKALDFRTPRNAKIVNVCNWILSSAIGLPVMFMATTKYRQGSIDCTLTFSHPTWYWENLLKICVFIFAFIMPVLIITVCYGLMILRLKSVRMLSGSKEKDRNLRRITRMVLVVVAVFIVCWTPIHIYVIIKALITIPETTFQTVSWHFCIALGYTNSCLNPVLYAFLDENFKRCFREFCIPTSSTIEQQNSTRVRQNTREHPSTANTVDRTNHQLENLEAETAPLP
Sequence of rat Glutamate, AMPA Site (AMPA), Gria1 (gene 50592) (P19490 whole entry, looked up): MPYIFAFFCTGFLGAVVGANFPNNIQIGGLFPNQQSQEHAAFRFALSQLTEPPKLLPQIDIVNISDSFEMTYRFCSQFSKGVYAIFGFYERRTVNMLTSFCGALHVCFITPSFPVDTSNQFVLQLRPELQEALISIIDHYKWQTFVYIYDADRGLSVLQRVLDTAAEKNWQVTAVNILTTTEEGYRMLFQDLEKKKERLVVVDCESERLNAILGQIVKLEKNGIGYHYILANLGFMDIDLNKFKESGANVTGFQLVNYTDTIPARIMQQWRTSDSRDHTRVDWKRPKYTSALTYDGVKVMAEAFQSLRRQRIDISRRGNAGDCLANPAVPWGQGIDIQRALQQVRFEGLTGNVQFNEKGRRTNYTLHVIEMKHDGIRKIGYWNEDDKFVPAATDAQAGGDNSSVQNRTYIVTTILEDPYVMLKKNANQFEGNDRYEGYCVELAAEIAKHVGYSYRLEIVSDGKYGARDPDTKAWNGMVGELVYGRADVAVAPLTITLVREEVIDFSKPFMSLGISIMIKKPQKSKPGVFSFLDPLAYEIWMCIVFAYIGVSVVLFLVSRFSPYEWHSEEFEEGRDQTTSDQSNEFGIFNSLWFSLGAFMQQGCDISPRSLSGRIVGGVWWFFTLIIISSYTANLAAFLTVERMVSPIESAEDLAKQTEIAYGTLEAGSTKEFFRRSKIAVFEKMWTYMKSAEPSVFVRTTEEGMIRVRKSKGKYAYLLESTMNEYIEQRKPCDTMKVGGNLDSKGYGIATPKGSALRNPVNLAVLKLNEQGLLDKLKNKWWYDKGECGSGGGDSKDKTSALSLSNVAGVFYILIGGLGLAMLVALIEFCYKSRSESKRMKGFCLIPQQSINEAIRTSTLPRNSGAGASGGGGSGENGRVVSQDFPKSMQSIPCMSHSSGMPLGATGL
Sequence of rat Neurokinin-1 Receptor (NK1), Tacr1 (gene 24807) (P14600 whole entry, looked up): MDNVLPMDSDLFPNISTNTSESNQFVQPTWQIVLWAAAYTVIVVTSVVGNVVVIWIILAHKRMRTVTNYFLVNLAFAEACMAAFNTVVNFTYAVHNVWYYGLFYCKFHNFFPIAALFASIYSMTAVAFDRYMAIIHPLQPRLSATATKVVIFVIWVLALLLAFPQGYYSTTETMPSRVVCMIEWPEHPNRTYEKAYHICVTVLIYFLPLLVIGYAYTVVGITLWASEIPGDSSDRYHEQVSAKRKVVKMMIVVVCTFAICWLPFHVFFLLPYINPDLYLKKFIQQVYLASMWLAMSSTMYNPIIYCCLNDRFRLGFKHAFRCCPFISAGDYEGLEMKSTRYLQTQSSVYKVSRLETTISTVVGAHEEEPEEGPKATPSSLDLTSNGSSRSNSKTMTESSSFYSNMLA
Sequence of rat Opioid Receptor, Non-selective Binding, Oprm1 (gene 25601) (P33535 whole entry, looked up): as the sequence (P33535 whole entry, looked up) above
Sequence of rat Neonicotinoid receptor (NNR), Chrna7 (gene 25302) (Q05941 whole entry, looked up): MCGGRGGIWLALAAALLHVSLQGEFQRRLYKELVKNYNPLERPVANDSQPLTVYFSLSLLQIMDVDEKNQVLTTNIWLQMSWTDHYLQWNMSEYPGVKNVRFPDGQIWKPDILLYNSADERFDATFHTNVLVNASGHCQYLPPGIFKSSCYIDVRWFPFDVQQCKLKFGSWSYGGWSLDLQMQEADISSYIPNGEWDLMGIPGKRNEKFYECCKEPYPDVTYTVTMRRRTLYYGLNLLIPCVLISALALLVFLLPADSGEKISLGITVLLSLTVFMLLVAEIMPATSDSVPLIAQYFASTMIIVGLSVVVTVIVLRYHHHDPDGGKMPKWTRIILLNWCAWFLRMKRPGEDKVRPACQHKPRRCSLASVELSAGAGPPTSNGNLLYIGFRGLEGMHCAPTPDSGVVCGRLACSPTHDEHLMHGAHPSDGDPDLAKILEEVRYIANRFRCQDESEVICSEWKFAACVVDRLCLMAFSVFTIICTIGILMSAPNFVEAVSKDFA
Sequence of rat Vasopressin 1 Receptor (V1), Avpr1a (gene 25107) (P30560 whole entry, looked up): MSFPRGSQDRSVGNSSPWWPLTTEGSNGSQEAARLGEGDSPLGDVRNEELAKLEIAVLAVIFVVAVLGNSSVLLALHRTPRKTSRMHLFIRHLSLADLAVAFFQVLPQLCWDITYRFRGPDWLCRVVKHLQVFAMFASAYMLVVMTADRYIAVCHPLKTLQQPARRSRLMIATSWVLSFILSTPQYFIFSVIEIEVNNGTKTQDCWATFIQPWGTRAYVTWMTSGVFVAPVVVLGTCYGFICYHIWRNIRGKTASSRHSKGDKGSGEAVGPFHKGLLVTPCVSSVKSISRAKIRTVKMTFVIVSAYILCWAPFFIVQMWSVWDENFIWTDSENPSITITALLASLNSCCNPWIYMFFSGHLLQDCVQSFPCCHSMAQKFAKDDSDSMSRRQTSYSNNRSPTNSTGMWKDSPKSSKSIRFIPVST
Sequence of rat Somatostatin Receptor (SST), Sstr1 (gene 25033) (P28646 whole entry, looked up): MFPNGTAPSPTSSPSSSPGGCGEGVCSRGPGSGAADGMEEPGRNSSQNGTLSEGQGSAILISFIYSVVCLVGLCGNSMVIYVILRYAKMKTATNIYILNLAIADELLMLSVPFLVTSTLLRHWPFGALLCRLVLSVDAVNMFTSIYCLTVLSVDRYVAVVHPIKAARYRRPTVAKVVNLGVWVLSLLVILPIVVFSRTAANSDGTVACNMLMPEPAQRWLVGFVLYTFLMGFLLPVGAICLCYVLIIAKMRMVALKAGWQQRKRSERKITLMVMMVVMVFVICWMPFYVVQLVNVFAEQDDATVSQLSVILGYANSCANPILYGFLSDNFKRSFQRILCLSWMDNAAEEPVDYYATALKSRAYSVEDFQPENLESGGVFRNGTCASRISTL
Sequence of rat Gamma-Aminobutyric Acid Type B Receptor (GABBR), Gabbr1 (gene 81657) (Q9Z0U4 whole entry, looked up): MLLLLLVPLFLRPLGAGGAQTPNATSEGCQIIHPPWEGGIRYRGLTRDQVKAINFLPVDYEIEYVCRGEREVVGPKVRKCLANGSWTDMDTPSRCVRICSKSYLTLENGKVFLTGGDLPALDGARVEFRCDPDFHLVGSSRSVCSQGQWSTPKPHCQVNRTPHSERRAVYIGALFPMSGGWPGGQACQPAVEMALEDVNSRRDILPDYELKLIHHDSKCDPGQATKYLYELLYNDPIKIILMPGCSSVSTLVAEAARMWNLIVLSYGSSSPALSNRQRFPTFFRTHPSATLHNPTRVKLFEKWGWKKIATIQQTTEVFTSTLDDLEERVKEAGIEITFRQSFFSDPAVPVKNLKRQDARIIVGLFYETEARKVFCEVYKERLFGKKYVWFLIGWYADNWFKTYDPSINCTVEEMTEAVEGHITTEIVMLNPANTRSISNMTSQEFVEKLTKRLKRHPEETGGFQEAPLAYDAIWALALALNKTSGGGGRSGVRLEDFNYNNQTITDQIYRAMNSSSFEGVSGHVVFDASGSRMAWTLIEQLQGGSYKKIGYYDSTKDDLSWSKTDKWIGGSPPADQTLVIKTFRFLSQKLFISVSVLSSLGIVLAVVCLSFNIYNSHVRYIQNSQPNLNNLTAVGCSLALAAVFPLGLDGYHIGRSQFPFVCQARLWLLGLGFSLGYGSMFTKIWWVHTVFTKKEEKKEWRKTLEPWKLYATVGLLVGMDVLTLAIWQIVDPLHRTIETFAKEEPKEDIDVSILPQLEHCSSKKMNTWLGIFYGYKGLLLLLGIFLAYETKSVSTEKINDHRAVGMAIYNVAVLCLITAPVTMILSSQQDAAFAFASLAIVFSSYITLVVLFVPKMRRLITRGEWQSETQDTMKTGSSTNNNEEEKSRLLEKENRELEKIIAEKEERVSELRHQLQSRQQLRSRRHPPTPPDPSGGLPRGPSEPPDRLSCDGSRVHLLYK

## Cc1cc(NC(=O)C(=O)O)cc(C)c1Oc1ccc(O)c2c1CCC2
[1]
  outcome: inactive
[2]
  outcome: inactive

## CCCc1cc(=O)[nH]c(=S)[nH]1
[3]
  outcome: inactive

## NC(=O)Cn1c(=O)cc(CCN2CCN(c3nccc4sccc34)CC2)c2ccc(F)cc21
[4]
  AC50: 0.131 µM (active)
[5]
  AC50: 1.38 µM (active)
[1]
  AC50: 1.45 µM (active)
[6]
  outcome: inactive

## CC1(C)CC(N=C=O)CC(C)(CN=C=O)C1 (centres undefined)
[7]
  outcome: inactive

## Cc1nc(C)nc(N2C[C@@H](C)N(c3ccnc([C@@H](C)O)n3)[C@@H](C)C2)n1
[4]
  outcome: inactive

## Cc1cc(=O)[nH]c(=S)[nH]1
[8]
  AC50: 13.2 µM (active)
[9]
  outcome: inactive

## CCCCCCCC=O
[2]
  outcome: inactive

## CCc1c(C(=O)NN2CCCCC2)nn(-c2ccc(Cl)cc2Cl)c1-c1ccc(Br)cc1
[10]
  outcome: inactive
[9]
  outcome: inactive
[6]
  AC50: 11.5 µM (active)

## Cc1oc(-c2ccccc2)nc1CCOc1cccc2c1ccn2CCC(=O)O
[11]
  AC50: 15.9 µM (active)

## Nc1ccc(S(=O)(=O)c2ccc(N)cc2)cc1
[5]
  outcome: inactive

## COc1cc(-c2nc(NC(=O)c3cc4cc(C)cc(C)c4n3CC(=O)O)sc2CCC2CCCCC2)c(OC)cc1Cl
[9]
  AC50: 6.08 µM (active)
[6]
  AC50: 9.13 µM (active)

## CN1CCN(Cc2cc(-c3ccc4[nH]c(=O)oc4c3)co2)[C@@H](c2ccc(F)cc2)C1
[4]
  AC50: 15.8 µM (active)
[12]
  AC50: 22 µM (active)
[5]
  outcome: inactive
[9]
  AC50: 15 µM (active)
[6]
  AC50: 7.72 µM (active)

## Cc1cccc(Nc2cc(Cl)nc(SCC(=O)O)n2)c1C
[13]
  AC50: 2.85 µM (active)

## Nc1nc(N)c2nc(CNc3ccc(C(=O)N[C@@H](CCC(=O)O)C(=O)O)cc3)cnc2n1
[9]
  AC50: 25 µM (active)
[2]
  AC50: 23.2 µM (active)
[14]
  outcome: inactive

## CCOC(=O)CCC(=O)OCC
[6]
  outcome: inactive

## FC(F)(F)C(F)(F)C(F)(F)C(F)(F)C(F)(F)C(F)(F)CCI
[9]
  outcome: inactive

## CCOC(=O)C(C)(C)Oc1ccc(Cl)cc1
[12]
  outcome: inactive
[15]
  outcome: inactive

## Cc1nc(-c2ccc3c(c2)CCN(CCC2CCC(NC(=O)/C=C/c4ccc(F)cc4)CC2)CC3)no1 (centres undefined)
[15]
  outcome: inactive
[6]
  AC50: 0.265 µM (active)
